According to PubChem BioAssay AID2778 (National Center for Advancing Translational Sciences (NCATS), 2010):
Results filed as inconclusive are left out. The source made the active and inactive calls. Calls come from the whole dose curve; as a rule, active = well fitted inhibition curve with a large enough effect; inconclusive = small, poorly fitted or top-dose-only effect, or effect the other way; inactive = flat fitted curve, though single readings scatter.

Target: Menin (Homo sapiens) (UniProt O00255)
Experiment: Confirmation of Inhibitors Targeting the Menin-MLL Interaction in MLL Related Leukemias: Confirmation in an HTRF (commercial TR-FRET) Assay using His-tagged menin and biotin-labeled MLL peptide
Details: His-menin / biotin-MLL peptide binding; series mostly up to 126 µM; activity change, negative = inhibition: at the top concentration
Method in brief: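 HTRF: His6-menin (200 nM) and biotin-MLL-w.t. peptide (80 nM) preincubated 15 min, then compounds 1 hr at ambient, before Eu-cryptate anti-His (3.5 nM) and streptavidin-XL665 (10 nM) for 1 h; 50 mM Tris-HCl pH 7.5, 50 mM NaCl, 1 mM DTT, BSA.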
% is set by controls: 0 for no effect and ±100 for the full control effect; potency is the fitted concentration of half-maximal effect.

Sequence of Menin (Homo sapiens) (O00255 whole entry, looked up): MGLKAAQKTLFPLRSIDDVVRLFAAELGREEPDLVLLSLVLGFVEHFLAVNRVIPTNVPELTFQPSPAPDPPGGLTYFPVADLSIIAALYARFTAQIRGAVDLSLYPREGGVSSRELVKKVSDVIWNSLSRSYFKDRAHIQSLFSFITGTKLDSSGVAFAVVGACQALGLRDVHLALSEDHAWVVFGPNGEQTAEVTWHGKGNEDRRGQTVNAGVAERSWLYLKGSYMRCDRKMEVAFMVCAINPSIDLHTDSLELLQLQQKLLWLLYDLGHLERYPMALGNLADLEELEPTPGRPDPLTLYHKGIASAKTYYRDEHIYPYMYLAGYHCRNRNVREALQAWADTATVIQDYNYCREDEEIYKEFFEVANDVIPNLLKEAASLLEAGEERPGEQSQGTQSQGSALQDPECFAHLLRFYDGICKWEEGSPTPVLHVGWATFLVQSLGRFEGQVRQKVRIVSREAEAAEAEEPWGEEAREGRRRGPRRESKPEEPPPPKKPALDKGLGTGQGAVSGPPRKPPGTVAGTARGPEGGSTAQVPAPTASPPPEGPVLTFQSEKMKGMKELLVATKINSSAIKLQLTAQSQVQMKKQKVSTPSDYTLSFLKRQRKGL

Activity change, negative = inhibition, inactive:
Cc1ccccc1-c1cncnc1NC1CCNCC1 -14.4% [at 383 µM]
COc1cc(SC)ccc1C(=O)Nc1cccc(C2OCCCO2)c1 -11.9% [at 383 µM]
Cc1nn(-c2ccccc2)c2nc(N)c(C(N)=O)cc12 11.3%
COc1cc(NC(=O)c2cccnc2)c(OC)cc1NC(=O)c1ccc(Br)cc1 -9.27%
C[C@@H]1CN(C(=O)c2nc3ccc(Cl)cn3c2CNCC[C@@H]2C[C@@H]3C=C[C@H]2C3)C[C@H](C)O1 -3.93%
O=C(Nc1nnc(-c2ccccc2SCc2ccccc2)s1)Nc1ccccc1F -20.5%
Oc1ccc(Nc2ncnc3c2oc2ccccc23)cc1 -8.71% [at 383 µM]
COc1cccc(C(=O)/C=C/Nc2ccc(S(=O)(=O)Nc3ccc(C(C)=O)cc3)cc2)c1 -17.8% [at 383 µM]
CCn1ncc(C(=O)Nc2cc(C)on2)c1C -3.27%
CC(c1ccccc1)c1nnc(NC(=O)Nc2ccccc2F)s1 (stereo not given) -6.18% [at 383 µM]
O=S(=O)(NCCc1c[nH]c2ccccc12)c1ccccc1 1.89% [at 383 µM]
O=C(NNCS(=O)(=O)O)c1ccncc1 -1.81%
O=C(N/N=C/c1cn(-c2ccccc2)nc1-c1cc2ccccc2o1)c1ccccc1Br -16.3%
CCCc1cc(=O)oc2c3c(c(Cl)cc12)OCN(CCCO)C3 -14.5% [at 383 µM]
Cc1c(CCOC(=O)CC23CC4CC(CC(C)(C4)C2)C3)sc[n+]1Cc1ccc([N+](=O)[O-])cc1 -18.3% [at 383 µM]
CN(CCOc1ccc(Cl)cc1)CC(O)c1ccccc1 (stereo not given) -2.63% [at 383 µM]
c1ccc(-c2ccc(-c3csnn3)cc2)cc1 -8.86%
CCC(=O)NC(=S)Nc1ccc(NC(=S)NC(=O)c2ccc(C)cc2)cc1 -19.9%
COc1ccc(-c2cc(-c3ccc(C)cc3)n[nH]2)c(O)c1 -10.7% [at 383 µM]
Fc1ccccc1C1c2cccn2CCN1C(=S)Nc1ccc(Br)cc1 (stereo not given) -15.8%
O=C(c1cc2c(=O)n3ccccc3nc2s1)N1CCOCC1 -10.9% [at 383 µM]
O=C(C1CCCN(Cc2cccc(Cl)c2)C1)N1CCCCC1 (stereo not given) 1.08%
O=C(O)CCC(=O)Nc1ccc(SSc2ccc(NC(=O)CCC(=O)O)cc2)cc1 7.72% [at 383 µM]
O=C(Nc1ccc2c(c1)OCO2)c1ccccc1 0.989%
CCOC(=O)N1CCN(Cc2nnc(-c3ccccc3C)o2)CC1 10.3%
CCN1C(=O)c2ccccc2S(=O)(=O)c2ccc(C(=O)NCCCN(CC(C)C)CC(C)C)cc21 2.24%
COC(=O)COc1ccc(C(C2C(=O)CC(C)(C)CC2=O)C2C(=O)CC(C)(C)CC2=O)cc1 -6.86%
COCCNC(=O)C(OC(=O)c1nsc(Cl)c1Cl)C(C)C (stereo not given) 5.03%
CCOC(=O)Cn1c2ccccc2n2nc(CCC(=O)O)c(=O)nc12 -0.0741%
Cc1nc(C)c(-c2ccc(SCc3ccccc3F)nn2)s1 2.1%
O=C1C(Cl)=C(NC(=O)c2ccccc2)C(=O)C(Cl)=C1NC(=O)c1ccccc1 -2.38% [at 383 µM]
CC1CCCCN1S(=O)(=O)c1ccc(C(=O)Nc2ccccc2-c2nc3ccccc3[nH]2)cc1 (stereo not given) -17.5% [at 383 µM]

Potency, active:
Cc1sc2ncnc(NC3CCN(Cc4ccccc4)CC3)c2c1C 126 µM
CN(C)[C@H]1C(=O)C(C(=O)NCN2CCCC2)=C(O)[C@]2(O)C(=O)C3=C(O)c4c(O)cccc4[C@](C)(O)[C@H]3C[C@H]12 70.7 µM
CNC[C@H](CC1CCCCC1)NC[C@H](Cc1ccccc1)NCCC12CC3CC(CC(C3)C1)C2 251 µM
